Whole data set: some 8,300 sequences, median “log2 fold change of degron read counts, EGFP-low vs EGFP+ sorted cells (limma voom), compound-induced degradation” near -1.1, cut for the highest 2% near 3.2. The list comes from a sample in which the highest values are over-represented; it also holds similar and randomly drawn sequences.

The text below walks through data of the supplement of paper PMC12645437, “Orthogonal IMiD-Degron Pairs Induce Selective Protein Degradation in Cells” (ACS Chemical Biology, 2025).

This test concerns the target T1, CRBN, Q96SW2.
T1 chain: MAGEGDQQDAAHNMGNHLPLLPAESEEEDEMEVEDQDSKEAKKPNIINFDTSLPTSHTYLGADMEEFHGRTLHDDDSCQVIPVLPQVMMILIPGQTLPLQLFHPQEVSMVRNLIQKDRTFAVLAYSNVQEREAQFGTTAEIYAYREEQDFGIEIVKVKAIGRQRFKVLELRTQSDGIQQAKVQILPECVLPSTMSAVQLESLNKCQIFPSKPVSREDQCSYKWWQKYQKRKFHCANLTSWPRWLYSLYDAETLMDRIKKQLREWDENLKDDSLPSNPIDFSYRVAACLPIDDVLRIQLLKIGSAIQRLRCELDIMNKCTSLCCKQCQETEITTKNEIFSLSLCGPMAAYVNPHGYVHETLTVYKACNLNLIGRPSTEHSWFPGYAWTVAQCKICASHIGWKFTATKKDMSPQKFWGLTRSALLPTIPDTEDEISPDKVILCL
As to the kind of experiment: log2 fold change of degron read counts, EGFP-low vs EGFP+ sorted cells (limma voom), compound-induced degradation; higher = more compound-induced degradation of the degron-EGFP fusion; degrons are variants of IKZF1/3 zinc finger 2; compound dose not given here. To be noted: Jurkat, 18 h.

The mark [1] stands for this setting: compound: compound 19 (5-tert-butyl-thalidomide).
Where [2] appears, read: compound: compound 22 (5-morpholino-thalidomide).
The mark [3] stands for this setting: compound: compound 33 (diphenyl IMiD analogue).
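Further: pooled lentiviral library of zinc finger degron-EGFP fusions in mCherry-positive Jurkat cells, FACS-sorted after compound exposure, with degron abundance counted by next-generation sequencing.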

In the case of FICNVCGAPFTQKGNLLRHIKL [46F_47I_49N_50V_52G_53A_54P_55F_67L_, Q9UKT9], the “log2 fold change of degron read counts” value reads like this: under setting [1], -0.34; under setting [2], 2.49; under setting [3], 1.6; (compound: thalidomide) 2.07.

For FGCNVCGAPFTQKGNLLRHIKL [46F_47G_49N_50V_52G_53A_54P_55F_67L_, Q9UKT9], the “log2 fold change of degron read counts” value under setting [1] was -0.996, the “log2 fold change of degron read counts” value under setting [2] is -1.44, the “log2 fold change of degron read counts” value under setting [3] was -1.2 and the “log2 fold change of degron read counts” value (compound: thalidomide) was -1.32.

Turning to FDCPVCGAPFTQKGNLLRHIKL [46F_47D_49P_50V_52G_53A_54P_55F_67L_, Q9UKT9], the “log2 fold change of degron read counts” value by setting is: under setting [1], 2.39; under setting [2], 0.488; under setting [3], 0.886; (compound: thalidomide) 1.55.

On to FICDVCGAPFTQKGNLLRHIKL [46F_47I_49D_50V_52G_53A_54P_55F_67L_, Q9UKT9], for which the “log2 fold change of degron read counts” value was -0.148 under setting [1], 3.08 under setting [2], 1.53 under setting [3] and 1.67 (compound: thalidomide).

With FCCPVCGAPFTQKGNLLRHIKL [46F_47C_49P_50V_52G_53A_54P_55F_67L_, Q9UKT9], the “log2 fold change of degron read counts” value is 3.13 under setting [1], 2.6 under setting [2], 1.7 under setting [3] and 2.1 (compound: thalidomide).

As to FKCPVCGAPFTQKGNLLRHIKL [46F_47K_49P_50V_52G_53A_54P_55F_67L_, Q9UKT9], the “log2 fold change of degron read counts” value stood at 2.06 under setting [1], 1.94 under setting [2], 0.0815 under setting [3] and 2.39 (compound: thalidomide).

On to FGCPVCGAPFTQKGNLLRHIKL [46F_47G_49P_50V_52G_53A_54P_55F_67L_, Q9UKT9], for which the “log2 fold change of degron read counts” value reads like this: under setting [1], 3.34; under setting [2], 1.9; under setting [3], 1.27; (compound: thalidomide) 0.43.

As for FSCPVCGAPFTQKGNLLRHIKL [46F_47S_49P_50V_52G_53A_54P_55F_67L_, Q9UKT9], the “log2 fold change of degron read counts” value runs as follows: under setting [1], 3.04; under setting [2], 2.37; under setting [3], 1.65; (compound: thalidomide) 2.12.

Regarding FLCPVCGAPFTQKGNLLRHIKL [46F_47L_49P_50V_52G_53A_54P_55F_67L_, Q9UKT9], the “log2 fold change of degron read counts” value reads like this: under setting [1], 1.29; under setting [2], 2.67; under setting [3], 2.93; (compound: thalidomide) 3.41.

For the sequence FACPVCGAPFTQKGNLLRHIKL [46F_47A_49P_50V_52G_53A_54P_55F_67L_, Q9UKT9], the “log2 fold change of degron read counts” value is, setting by setting: under setting [1], 3.58; under setting [2], 2.58; under setting [3], 1.07; (compound: thalidomide) 2.23.

Take FICPVCGAPFTQKGNLLRHIKL [46F_47I_49P_50V_52G_53A_54P_55F_67L_, Q9UKT9]: the “log2 fold change of degron read counts” value was 1.18 under setting [1], 3.94 under setting [2], 2.58 under setting [3] and 3.08 (compound: thalidomide).

Regarding FDCPICGHFFTQKGNLLRHIKL [46F_47D_49P_50I_52G_53H_54F_55F_67L_, Q9UKT9], the “log2 fold change of degron read counts” value is -1.89 under setting [1], -2.22 under setting [2], -1.79 under setting [3] and -1.75 (compound: thalidomide).

FICDVCGAWFTQKGNLLRHIKL [46F_47I_49D_50V_52G_53A_54W_55F_67L_, Q9UKT9]: the “log2 fold change of degron read counts” value under setting [1] was -2.55, the “log2 fold change of degron read counts” value under setting [2] is -1.74, the “log2 fold change of degron read counts” value under setting [3] was -0.491 and the “log2 fold change of degron read counts” value (compound: thalidomide) was -1.83.

On to FMCPQCGARFTQKGNLLRHIKL [46F_47M_49P_50Q_52G_53A_54R_55F_67L_, Q9UKT9], for which the “log2 fold change of degron read counts” value is -1.45 under setting [1], -1.19 under setting [2], 0.32 under setting [3] and -0.605 (compound: thalidomide).

Regarding FGCNVCGAEFTQKGNLLRHIKL [46F_47G_49N_50V_52G_53A_54E_55F_67L_, Q9UKT9], the “log2 fold change of degron read counts” value by setting is: under setting [1], -2.62; under setting [2], -1.85; under setting [3], -0.606; (compound: thalidomide) -0.925.

Consider FTCNQCGRVFTQKGNLLRHIKL [46F_47T_49N_50Q_52G_53R_54V_55F_67L_, Q9UKT9], for which the “log2 fold change of degron read counts” value was -2.75 under setting [1], -3.29 under setting [2], -2.33 under setting [3] and -2.08 (compound: thalidomide).

Regarding FNCPVCGAPFTQKGNLLRHIKL [46F_47N_49P_50V_52G_53A_54P_55F_67L_, Q9UKT9], the “log2 fold change of degron read counts” value runs as follows: under setting [1], 3.41; under setting [2], 2.62; under setting [3], 1.33; (compound: thalidomide) 2.25.

For FYCNVCGAPFTQKGNLLRHIKL [46F_47Y_49N_50V_52G_53A_54P_55F_67L_, Q9UKT9], the “log2 fold change of degron read counts” value is, setting by setting: under setting [1], 2.95; under setting [2], 2.35; under setting [3], 1.69; (compound: thalidomide) -0.11.

As to FNCDVCGAPFTQKGNLLRHIKL [46F_47N_49D_50V_52G_53A_54P_55F_67L_, Q9UKT9], the “log2 fold change of degron read counts” value by setting is: under setting [1], 0.937; under setting [2], -0.417; under setting [3], -1.71; (compound: thalidomide) -1.34.

For the sequence FMCPVCGAPFTQKGNLLRHIKL [46F_47M_49P_50V_52G_53A_54P_55F_67L_, Q9UKT9], the “log2 fold change of degron read counts” value by setting is: under setting [1], 2.53; under setting [2], 3.59; under setting [3], 3.09; (compound: thalidomide) 2.96.

FYCDVCGAPFTQKGNLLRHIKL [46F_47Y_49D_50V_52G_53A_54P_55F_67L_, Q9UKT9]: the “log2 fold change of degron read counts” value is 3.09 under setting [1], 2.39 under setting [2], 1.86 under setting [3] and -0.588 (compound: thalidomide).

Take FNCNVCGAPFTQKGNLLRHIKL [46F_47N_49N_50V_52G_53A_54P_55F_67L_, Q9UKT9]: the “log2 fold change of degron read counts” value under setting [1] came to 1, the “log2 fold change of degron read counts” value under setting [2] was -0.317, the “log2 fold change of degron read counts” value under setting [3] was -0.912 and the “log2 fold change of degron read counts” value (compound: thalidomide) was -0.29.

As to FTCPVCGAPFTQKGNLLRHIKL [46F_47T_49P_50V_52G_53A_54P_55F_67L_, Q9UKT9], the “log2 fold change of degron read counts” value under setting [1] came to 1.88, the “log2 fold change of degron read counts” value under setting [2] was found to be 3.16, the “log2 fold change of degron read counts” value under setting [3] is 2.41 and the “log2 fold change of degron read counts” value (compound: thalidomide) was determined as 3.03.

With FWCPVCGAPFTQKGNLLRHIKL [46F_47W_49P_50V_52G_53A_54P_55F_67L_, Q9UKT9], the “log2 fold change of degron read counts” value under setting [1] came to 3.23, the “log2 fold change of degron read counts” value under setting [2] was determined as 2.92, the “log2 fold change of degron read counts” value under setting [3] is 2.67 and the “log2 fold change of degron read counts” value (compound: thalidomide) is 1.06.

Regarding FYCPVCGAPFTQKGNLLRHIKL [46F_47Y_49P_50V_52G_53A_54P_55F_67L_, Q9UKT9], the “log2 fold change of degron read counts” value by setting is: under setting [1], 3.48; under setting [2], 3.24; under setting [3], 2.82; (compound: thalidomide) 1.62.

On to FVCPVCGAPFTQKGNLLRHIKL [46F_47V_49P_50V_52G_53A_54P_55F_67L_, Q9UKT9], for which the “log2 fold change of degron read counts” value by setting is: under setting [1], 1.79; under setting [2], 3.33; under setting [3], 2.13; (compound: thalidomide) 3.19.

FHCPVCGAPFTQKGNLLRHIKL [46F_47H_49P_50V_52G_53A_54P_55F_67L_, Q9UKT9]: the “log2 fold change of degron read counts” value reads like this: under setting [1], 3.2; under setting [2], 2.86; under setting [3], 2.5; (compound: thalidomide) 1.82.

Turning to FECPVCGAPFTQKGNLLRHIKL [46F_47E_49P_50V_52G_53A_54P_55F_67L_, Q9UKT9], the “log2 fold change of degron read counts” value by setting is: under setting [1], 1.88; under setting [2], -0.29; under setting [3], 1.64; (compound: thalidomide) 2.65.
